# PubChem BioAssay AID2205 (University of Pittsburgh Molecular Library Screening Center, 2009)
# In all, about 200,000 compounds went through this assay and about 1,600 (0.8%) were called active.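 The calls were made as follows: active = plate Z-score above 3 for both tubulin-high and condensed-nucleus cell shares, with cell loss under 80%, at 10 µM; inactive = the rest, inconclusive results apart.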 Only a selection was taken, and actives are over-represented in it overall.
# Assay: microtubule stabilizers in HeLa cells, primary screen, imaging, high-content imaging (AID 2205);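 as to % tubulin-high responders: anti alpha tubulin signal scored within the nucleus-defined area of each cell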;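 as to toxicity: 0% = mean cell density of plate MIN control wells and 100% = no cells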
# Conditions: HeLa tubulin immunostaining HCS, 24 h, at 10 µM; % Hoechst-high responders: measured here: nuclear condensation Hoechst responders, stronger effect = higher value, share of cells brighter than vehicle mean+2SD; % tubulin-high responders: stronger effect = higher value, share of cells brighter than vehicle mean+2SD; toxicity: measured here: cytotoxicity by cell density
Compound,% Hoechst-high responders [%],% tubulin-high responders,toxicity [%]
CSc1nc2ccc(NC(=O)c3c(F)cccc3F)cc2s1,3.31,2.54% (inactive),0.69
CCOc1ccc(NC(=O)CCC(=O)N/N=C/c2ccc([N+](=O)[O-])s2)cc1,1.9,4.38% (inactive),12.5
CC(=O)Nc1ccc(Nc2c3ccccc3nc3ccccc23)cc1,8.03,12.5% (inactive),40.3
CN(CC(=O)NC1CCCC1)S(=O)(=O)c1cnc[nH]1,1.61,4.66% (inactive),8.08
CCC1=C(C(=O)OC)C(c2cc(OC)ccc2OC)C(C#N)=C(N)O1 (centres undefined),3.6,3.6% (inactive),4.77
COc1ccc(/C=C/C(=O)OCC(=O)Nc2cccc(Oc3ccccc3)c2)c(OC)c1,4.35,1.52% (inactive),2.38
O=C(CSc1ccccn1)Nc1nc2c(ccc3ccccc32)s1,1.64,2.26% (inactive),7.1
Cc1cc(C)n(-c2cc(Oc3ccccc3)ncn2)n1,0.881,1.4% (inactive),3.38
Cc1cc(C)n(-c2nc(C(F)(F)F)nc3ccccc23)n1,2.48,5.42% (inactive),5.25
O=C(c1cnn(-c2ccc(Cl)cc2)c1)c1ccccc1O,3.19,3.73% (inactive),2.4
CCCC(=O)Nc1nc2ccc(NC(=O)c3c(F)c(F)c(OC)c(F)c3F)cc2s1,44.1,12.2% (active),35.6
O=c1cc(-c2ccccc2)[nH]c2cc(F)ccc12,48.5,14.7% (inactive),37.5
Cc1noc(C)c1S(=O)(=O)Nc1ccc(C(=O)N2CCN(c3ccc(F)cc3)CC2)cc1,2.09,1.32% (inactive),5.68
Nc1nonc1-n1nnc(C(=O)N/N=C/c2cc(Br)ccc2O)c1CSC1=NCCS1,0.673,9.12% (inactive),24.4
COc1ccc([N+](=O)[O-])cc1NC(=O)CC1SC(=Nc2cccc(C)c2C)N(/N=C(\C)c2ccc(C)cc2)C1=O (centres undefined),1.74,1.39% (inactive),6.54
Cc1ccccc1C(=O)Nc1ccc(N2CCCCCC2)cc1,34.7,13.1% (active),28.4
Cc1cc(NC(=O)CSc2nc(C(C)C)nc3sc4c(c23)CCC(C)C4)no1 (centres undefined),2.02,5.74% (inactive),9.29
COc1ccc(N2CCN(C(=O)CCSCc3ccccc3F)CC2)cc1,1.53,3.62% (inactive),4.73
CC(C)C(=O)Nc1cccc(NC(=S)NC(=O)C(c2ccccc2)c2ccccc2)c1,44,30.3% (active),36.2
Cc1cc(-c2nnc(CCC(=O)NC(c3ccccc3)c3ccccc3)o2)no1,1.8,2.51% (inactive),7.53
COc1ccc(C)cc1NC(=O)CSc1nnc(CC(=O)Nc2ccccc2F)n1C,1.3,2.49% (inactive),3.08
Cc1cc(C(=O)OCC(=O)NCc2ccco2)c(C)n1-c1ccccc1,31.8,24.1% (active),57.4
COc1ccc(NC(=O)CSc2nnc(-c3ccccc3F)n2C2CC2)cc1S(N)(=O)=O,2.54,1.8% (inactive),10.7
CC(C)(C)c1nc2ccccc2c(=O)n1N1C(=O)c2ccccc2C1=O,13.9,28.9% (active),37.9
CCOC(=O)c1sc2nc(CSCC(=O)OCc3ccc(C(=O)OC)o3)[nH]c(=O)c2c1C,1.26,1.86% (inactive),6.86

Compound,% Hoechst-high responders [%],% tubulin-high responders,toxicity [%]
COc1ccc(C2C(C#N)=C(N)Oc3cc(N)ccc32)cc1OC (centres undefined),17.3,44.5% (active),68
Cc1csc(CN(C)C(=O)CC2C(=O)NCCN2CC(C)(C)C)n1 (centres undefined),2.16,2.8% (inactive),7.49
COc1cc2c(cc1OC)CN(C(=O)c1cc(=O)c3ccccc3o1)CC2,50.5,42.7% (active),31.7
Cc1ccc2nc(-c3cccc(Br)c3)cc(C(=O)Nn3cnnc3)c2c1,3.03,6.01% (inactive),5.1
c1ccc(CN=C2Nc3ccccc3CS2)nc1,1.84,4.7% (inactive),4.5
CNC(=S)N/N=C/c1cn(Cc2ccc(C)cc2)c2ccccc12,11.2,25.5% (active),51.6
Cc1cc2cc3c(cc2nc1SCC(=O)Nc1c(C)cccc1C)CCC3,34.5,47% (active),36.2
Cc1ccc(Nc2nnc(SCc3ccccc3)s2)cc1,1.53,1.84% (inactive),10
C=CCn1c(SCc2c(C)noc2C)nc2sc3c(c2c1=O)CCC(C)C3 (centres undefined),27.2,31.2% (active),44.4
CC(C)Cc1nc(Nc2ccc(S(=O)(=O)N3CCCC3)cc2)c2nnn(Cc3ccccc3)c2n1,2.68,3.7% (inactive),11.3
COc1ccc(/C=C/C(=O)Nc2ccc3c(c2)OCCO3)cc1OC,1.93,1.43% (inactive),9.72
CCOC(=O)CCCN1CC(O)=C(c2nc3ccccc3s2)C1=N,2.61,4.95% (inactive),2.95
Cc1cccc(C)c1NC(=O)C(c1ccccc1)N1CC(=O)Nc2ccccc21 (centres undefined),2.09,3.96% (inactive),8.51
C=CCn1c(CC(=O)Nc2cccc(OC)c2)nnc1SCC(=O)NC1CCCCC1,1.48,3.27% (inactive),1.42
O=C(NNC(=S)NCc1ccco1)C(c1ccccc1)c1ccccc1,2.12,1.06% (inactive),3.3
N/C(=N\OS(=O)(=O)c1cccc([N+](=O)[O-])c1)c1ccncc1,2,1.6% (inactive),1.69
COc1ccc2c(c1)C(c1cccs1)=NNC(c1cccnc1)=N2,1.1,2.37% (inactive),7.76
CC(Oc1cccc(NC(=O)c2cccs2)c1)C(=O)c1ccccc1 (centres undefined),1.24,0.929% (inactive),5.37
Cc1ccc(C2=Nc3c(ccc4ccccc34)C(c3ccncc3)=NN2)cc1,2.17,4.68% (inactive),5.9
COc1cc2c(cc1OC)C(c1ccc(C)o1)CC(=O)N2 (centres undefined),2.57,2.94% (inactive),5.58
COc1ccc(Nc2cc(C)nc(-n3nc(C)cc3C)n2)cc1,25.7,11.5% (inactive),60.4
CC(=O)c1cc(-c2ccccc2)n(CC(=O)NC2CCCCC2)c1C,1.48,1.98% (inactive),2.82
O=C(COC(=O)C1CCCCC1)Nc1ccc([N+](=O)[O-])cc1,1.85,1.8% (inactive),7.95
CCCCC(=O)NNC(=S)NC(=O)C(c1ccccc1)c1ccccc1,1.83,2.83% (inactive),2.74
CCCCc1cc2c(s1)CCCC/C2=N/O,1.99,5.07% (inactive),0.0044

Compound,% Hoechst-high responders [%],% tubulin-high responders,toxicity [%]
Cc1cc(C)c2c3c(sc2n1)C(c1ccccc1)C(C#N)=C(N)O3 (centres undefined),7.37,12.3% (inactive),9.16
COc1ccc(CN(C)C(C)C(=O)NC2CCCc3ccccc32)cc1 (centres undefined),4.92,11.4% (active),14
CCN(CC)c1ccc(S(=O)(=O)N2CCOCC2)cc1NC(=O)CSc1cccc[n+]1[O-],1.88,2.6% (inactive),2.07
Cc1ccc(C(=O)OCC(=O)NCc2ccc3c(c2)OCO3)s1,1.59,1.75% (inactive),6.77
O=C(CCn1ccc([N+](=O)[O-])n1)Nc1nccs1,2.43,6.18% (inactive),8.86
CCOc1cccc(C(=O)Nc2nnc(-c3cccs3)s2)c1,2.31,1.76% (inactive),5.03
CN(C)Cc1ccc(F)cc1Sc1cc(Cl)ccc1Cl,2.47,4.07% (inactive),10
NC(=O)c1ccccc1N(Cc1ccccc1)S(=O)(=O)c1ccccc1,0.852,1.16% (inactive),4.6
CCOc1ccc2c(c1)C(c1ccc(C)cc1)=NNC(c1ccc(C)cc1)=N2,14.4,37.8% (active),35.7
Cc1cccc(C)c1NC(=O)CSc1ccc([N+](=O)[O-])cn1,2.4,2.2% (inactive),2.93
CCOC(=O)c1sc2nc(CSc3ccccc3)[nH]c(=O)c2c1C,28.5,17.6% (active),32.2
CC1CCN(c2ccc([N+](=O)[O-])cc2C(N)=O)CC1,1.09,5.37% (inactive),13
COc1ccccc1-n1c(CNC(=O)c2ccccc2)nnc1SCC(=O)Nc1nnc(C)s1,1.91,2.83% (inactive),6.55
O=C(N/N=C/c1c(Cl)[nH]c2ccccc12)c1sc2ccccc2c1Cl,42.8,18.9% (active),32.3
C/C(=N\NC(=O)c1ccccc1C)c1ccc(N2CCOCC2)cc1,0.821,1.28% (inactive),5.09
COc1ccc(C(=O)CSc2nnc(COc3ccccc3)n2Cc2ccco2)cc1,8.33,11.9% (inactive),4.55
COC(=O)N/N=C/c1cn(CCCOc2ccc(C)cc2)c2ccccc12,1.65,1.39% (inactive),0.806
COC(=O)c1cc(C(=O)N(Cc2ccccc2)c2ccccn2)cc([N+](=O)[O-])c1,2.13,3.91% (inactive),2.76
Cc1[nH]n(-c2ccccc2)c(=O)c1/C=N/NC(=O)c1ccoc1C,1.51,1.79% (inactive),2.88
CC(C)(O)C#Cc1ncc(C(F)(F)F)cc1Cl,2.46,3.98% (inactive),7.29
CCN1CCN(C(=O)c2ccccc2N(C)S(=O)(=O)c2ccc(C)cc2)CC1,1.51,2.85% (inactive),4.04
CCCCN1C(=O)CCC(C(=O)O)C1c1ccc(OC)cc1 (centres undefined),2.91,4.23% (inactive),11.7
Cc1ccc(COc2ccc(/C=N/NC(=O)CN3CCCCC3)cc2)cc1,2.2,1.76% (inactive),4.99
